Sampled rows, rich in hits. Any-hit rate of the full collection: about 3.1%.
PNC assembly inh – High Content Assay for Compounds that inhibit the Assembly of the Perinucleolar Compartment | 140,000 tested, 3.1% active | PC3M PTB-GFP, PNC prevalence imaging, 16 h; active compounds read low | activity change (PNC), negative = inhibition, % at 10 µM;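 active means readout at or below -70, meaning at least 70% loss of cells showing the perinucleolar compartment, a nuclear body marking cancer cells; inconclusive means readout between -30 and a set limit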;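 further: plate controls were DMSO wells for no effect and camptothecin positive control wells for full effect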
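Read-out is percentage of cells bearing a perinucleolar compartment, from automated 20x imaging of fixed, Hoechst-stained PC3M PTB-GFP cells. Cells were seeded 4 h, then exposed 16 h to compound (23 nl of library stock) in duplicate plates.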
ALOX12 inhib – qHTS Assay for Inhibitors of 12-hLO (12-human lipoxygenase); Polyunsaturated fatty acid lipoxygenase ALOX12 (Homo sapiens), P18054; purified 12-hLO, xylenol orange hydroperoxide absorbance; Potency, µM (doses to about 57.1 µM), inactives show top-dose activity change, negative = inhibition, most hits filed as inhibitors; 150,000 tested, 0.12% active; AID 1452, 2008; further: potency means the concentration at half of the fitted maximal effect; nearly all actives have a fitted effect of over 55% in size
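Lipoxygenase turnover measured by absorbance at 573 and 405 nm after Fe-XO development. Human 12hLO 150 nM, arachidonate 40 uM, pH 7.0 Hepes buffer with detergent; 15 min compound preincubation, 30 min reaction.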
15-hLO-2 inh – qHTS Assay for Inhibitors of 15-hLO-2 (15-human lipoxygenase 2); Potency, µM (doses to about 57.1 µM), inactives show top-dose activity change, negative = inhibition, actives largely listed as inhibitors; 110,000 tested, 0.56% active; Polyunsaturated fatty acid lipoxygenase ALOX15B (Homo sapiens), O15296; AID 881, 2007; purified 15hLO-2, xylenol orange hydroperoxide absorbance; further: potency means the concentration at half of the fitted maximal effect; nearly all actives have a fitted effect of over 60% in size
Target sequence (O15296 whole entry, looked up): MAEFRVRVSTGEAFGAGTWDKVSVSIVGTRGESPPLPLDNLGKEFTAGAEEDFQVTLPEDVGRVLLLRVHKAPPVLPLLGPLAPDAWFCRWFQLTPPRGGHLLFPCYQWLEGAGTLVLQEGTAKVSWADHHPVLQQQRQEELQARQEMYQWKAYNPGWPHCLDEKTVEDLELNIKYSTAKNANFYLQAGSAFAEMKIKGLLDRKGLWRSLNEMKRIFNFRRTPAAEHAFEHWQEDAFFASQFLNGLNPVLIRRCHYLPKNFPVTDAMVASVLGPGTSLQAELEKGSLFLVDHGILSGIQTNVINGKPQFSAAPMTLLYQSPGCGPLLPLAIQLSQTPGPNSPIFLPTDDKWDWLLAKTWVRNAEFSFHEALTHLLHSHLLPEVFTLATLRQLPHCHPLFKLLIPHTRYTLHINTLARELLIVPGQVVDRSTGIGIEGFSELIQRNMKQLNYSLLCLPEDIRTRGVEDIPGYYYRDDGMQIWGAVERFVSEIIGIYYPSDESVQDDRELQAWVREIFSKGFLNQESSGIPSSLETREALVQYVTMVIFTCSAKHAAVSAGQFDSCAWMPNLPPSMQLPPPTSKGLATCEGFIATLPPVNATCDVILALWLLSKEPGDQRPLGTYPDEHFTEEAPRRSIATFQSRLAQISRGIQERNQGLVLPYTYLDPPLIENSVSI
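Purified human 15hLO-2 (50 nM) preincubated 15 min with compound, then 45 uM arachidonic acid for 90 min at RT in 25 mM Hepes pH 7.5, 0.01% Triton X-100. Hydroperoxide detected by Fe-xylenol orange; 573/405 nm absorbance ratio.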
* = called active by the depositor; ! = not confirmed by another sample; [ ] = dose if it differs, or a comment. Unless noted, the call rests on the fitted dose curve; in most records, active means well fitted curve in the direction sought with a large enough effect; inconclusive means small, poorly fitted or top-dose-only effect, or another doubt; inactive means no such curve, though single readings can be large; an effect the other way counts as inactive or inconclusive. Unless noted, on the % scale 0 is the no-effect control and ±100 the full control effect.

`CC12CCC(c3nnc(SCc4ccc(Cl)cc4)nc31)C2(C)C` (centres undefined) gave PNC assembly inh 1 and ALOX12 inhib -2%.
Screening O=C(CCN1C(=O)/C(=C/C=C/c2ccccc2)SC1=S)Nc1cccnc1 returned PNC assembly inh -108* and ALOX12 inhib -1%.
Screening CC[C@@H]1Cn2c(c3nc(-c4ccccc4)nc-3n(C)c2=O)N1 returned ALOX12 inhib 0% and 15-hLO-2 inh 37%.
For O=[N+]([O-])c1ccc(Cl)c(/C=N/N2CCN(Cc3ccccc3Cl)CC2)c1 the results were PNC assembly inh inconclusive, ALOX12 inhib 0% and 15-hLO-2 inh 11%.
`CC(=O)N1CCN(C(=O)COc2ccc(Br)cc2)CC1` gave PNC assembly inh -81*, ALOX12 inhib -1% and 15-hLO-2 inh -13%.
`Cc1cccc2cc(C#N)c(SCC(=O)N3CCC(C)CC3)nc12` gave PNC assembly inh -24, ALOX12 inhib -5% and 15-hLO-2 inh -11%.
For COC(=O)CON1C(=O)c2ccccc2C1=O the results were PNC assembly inh -3, ALOX12 inhib 5% and 15-hLO-2 inh -5%.
Screening CCC(C)NC(=O)Cn1c(=O)n(CCCCCC(=O)Nc2ccccc2)c(=O)c2sccc21 (centres undefined) returned PNC assembly inh -21 and ALOX12 inhib 2%.
`C[C@@]1(CO)[C@H](O)CC[C@]2(C)[C@@H]1CC[C@H]1C[C@H]3C[C@]12CC[C@]3(O)COC(=O)CN` gave ALOX12 inhib 2%[11.4 µM] and 15-hLO-2 inh -1%[11.4 µM].
`CC(=O)Oc1ccc2c(=O)c(N3C(=O)c4ccccc4C3=O)c(C)oc2c1` gave PNC assembly inh -91* and ALOX12 inhib -3%.
Screening Cc1ccc(Cn2c(=O)c3c(nc4n3CCN4Cc3ccco3)n(C)c2=O)cc1 returned PNC assembly inh -100* and ALOX12 inhib -1%.
CNc1ccc(Br)cc(C(=O)/C=C/c2ccc3c(c2)OCO3)c1=O was read as PNC assembly inh 42, ALOX12 inhib inconclusive and 15-hLO-2 inh inconclusive.
CCCCC1=CC2=C(OC(C)=O)C(=O)C(C)(OC(=O)C3CCCC3)C(=O)C2=CO1 (centres undefined) was read as ALOX12 inhib -22%.
For COc1ccc(-c2oc3ccc(C)cc3c(=O)c2O)cc1OC the results were ALOX12 inhib 6% and 15-hLO-2 inh -5%.
Screening Cc1ccc2cc(C#N)c(SCC(=O)NCc3ccco3)nc2c1 returned PNC assembly inh -82*, ALOX12 inhib -8% and 15-hLO-2 inh -5%.
`Cc1cc(C)nc(SCC(=O)Nc2ncc(Cc3ccc(Cl)c(Cl)c3)s2)n1` gave PNC assembly inh -113* and ALOX12 inhib 3%.
For CC(=O)O[C@@H]1[C@H]([N+]2(C)CCCCC2)C[C@@H]2[C@@H]3CC[C@@H]4C[C@@H](OC(C)=O)[C@H]([N+]5(C)CCCCC5)C[C@@]4(C)[C@H]3CC[C@]21C the results were ALOX12 inhib 5% and 15-hLO-2 inh 9%.
C=C(C)[C@@H]1CCC2(C(=O)O)CC[C@]3(C)[C@H](CC[C@@H]4[C@@]5(C)CCC(=O)C(C)(C)[C@@H]5CC[C@]43C)[C@@H]12 (some centres undefined) was read as PNC assembly inh -95* and ALOX12 inhib 0%.
Screening COc1ccccc1CN1CC2(CCN(C(=O)c3cnccn3)CC2)C1 returned ALOX12 inhib 1% and 15-hLO-2 inh 3%.
Screening N#Cc1cccc(NC(=O)N2CC[C@@]3(CCCN(C(=O)c4cccc(F)c4)C3)C2)c1 returned ALOX12 inhib 18% and 15-hLO-2 inh 8%.
Screening NCC(=O)Nc1ccccc1 returned ALOX12 inhib -2%[11.4 µM] and 15-hLO-2 inh -5%[11.4 µM].
For CC(=O)c1c(C)nc(-c2ccccc2)n1O the results were PNC assembly inh 3, ALOX12 inhib -6% and 15-hLO-2 inh -1%.
For CCOC(=O)C1=C(c2ccccc2)NC(=S)NC1c1cccc([N+](=O)[O-])c1 (centres undefined) the results were PNC assembly inh -20 and ALOX12 inhib -17%.
For CN(C)S(=O)(=O)c1ccc(C(=O)N2CCCC2c2nc3ccccc3s2)cc1 (centres undefined) the results were PNC assembly inh inconclusive and ALOX12 inhib 2%.
CC1(C)CC(=S)Nc2ccccc2S1 was read as PNC assembly inh -100* and ALOX12 inhib inconclusive.
Screening c1ccc(-c2ccn3nnnc3n2)cc1 returned PNC assembly inh -100* and ALOX12 inhib 0%.
Screening COc1cc(OC)c2c(c1Cl)O[C@@]1(C2=O)[C@H](C)CC(=O)C[C@@H]1OC returned ALOX12 inhib -8%[25.6 µM] and 15-hLO-2 inh -1%[25.6 µM].
Screening CC(/C=N/n1cnnc1)=C\c1ccco1 returned PNC assembly inh -100* and ALOX12 inhib 1%.
Screening CC(=O)c1cnc2cc(-c3ccccc3)nn2c1C returned PNC assembly inh inconclusive, ALOX12 inhib 2% and 15-hLO-2 inh -5%.
`Cc1ccc(S(=O)(=O)CC(N)=O)cc1` gave PNC assembly inh 19, ALOX12 inhib -4% and 15-hLO-2 inh -6%.
Screening CC(/C=C/c1ccccc1)=N\Nc1nc(-c2ccccc2)cs1 returned PNC assembly inh -85*, ALOX12 inhib -12% and 15-hLO-2 inh -27%.
`CCNc1nc2c(c(=O)[nH]c(=O)n2C)n1CC(C)C` gave PNC assembly inh -7, ALOX12 inhib 1% and 15-hLO-2 inh -4%.
CCOc1ccc2[nH]c(=O)c(CN(CCO)Cc3nnnn3CCc3ccccc3)cc2c1 was read as PNC assembly inh -85*, ALOX12 inhib -8% and 15-hLO-2 inh -5%.
CCCn1c(C)nc2c(NCC(C)(C)CN(C)C)nc(C)nc21 was read as ALOX12 inhib -2% and 15-hLO-2 inh 5%.
`COc1ncc2nc(-c3ccccc3)c(=O)n(C[C@H]3CCCO3)c2n1` gave ALOX12 inhib -2% and 15-hLO-2 inh 8%.
`CCc1cc(-c2n[nH]c(C)c2-c2ccc3c(c2)OCCO3)c(O)cc1O` gave ALOX12 inhib -27%[0.00818 µM] and 15-hLO-2 inh 29%[0.0915 µM].
Screening N#Cc1cccc(NC(=O)N2CCCC3(CCN(C(=O)c4cc(C(F)(F)F)cc(C(F)(F)F)c4)CC3)C2)c1 returned ALOX12 inhib -1% and 15-hLO-2 inh 22%.
For Fc1ccccc1NC(=S)NCCc1ccccc1 the results were PNC assembly inh inconclusive, ALOX12 inhib -5% and 15-hLO-2 inh -15%.
For CCC(C)C(=O)O[C@H]1C[C@@H](C)C=C2C=C[C@H](C)[C@H](CC[C@@H]3C[C@@H](O)CC(=O)O3)C21 (some centres undefined) the results were ALOX12 inhib -1% and 15-hLO-2 inh 2%.
For CC(=O)c1cc2c(cc1NC(=O)CN1CCN(c3cccc(C(F)(F)F)c3)CC1)OCO2 the results were PNC assembly inh -100* and ALOX12 inhib 2%.
Screening COc1cc(/C=C2/C(=O)NN(c3ccc(Cl)cc3)C2=O)ccc1OC(=O)c1ccco1 returned PNC assembly inh 19 and ALOX12 inhib inconclusive.
Screening N#Cc1ccc(CSc2nnc(-c3cccs3)n2-c2ccccc2)cc1 returned PNC assembly inh inconclusive, ALOX12 inhib -8% and 15-hLO-2 inh -12%.
`CNC1=CN(O)C(c2ccccc2)=c2cc(Cl)ccc2=N1` gave ALOX12 inhib 1%[0.00818 µM] and 15-hLO-2 inh -4%[0.0915 µM].
O=C1CN(CC(=O)N2CCOCC2)c2ccccc2O1 was read as PNC assembly inh -118*, ALOX12 inhib inconclusive and 15-hLO-2 inh 8%.
`Cc1csc(NC(=O)CSc2nnc(-c3ccc(S(=O)(=O)N4CCCC4)cc3)o2)n1` gave PNC assembly inh 3, ALOX12 inhib 0% and 15-hLO-2 inh -4%.
For Cc1cc(SCC(=O)NC(=O)NCc2ccco2)nc2ccccc12 the results were PNC assembly inh 16, ALOX12 inhib -3% and 15-hLO-2 inh -25%.
